16 compounds from ChEMBL document CHEMBL1961873, “Compounds: GSK PKIS; Assays: Nanosyn kinase panel” (2012) can be followed below.

Assay [1] has as its target Calcium/calmodulin-dependent protein kinase type II subunit alpha (Homo sapiens) (UniProt Q9UQM7). Particulars: at 1 µM.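 Note: reported value is a mean percent inhibition of CAMK2A.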
In assay [2] the target is Calcium/calmodulin-dependent protein kinase type II subunit delta (Homo sapiens) (UniProt Q13557). The following applies: at 0.1 µM.
Calcium/calmodulin-dependent protein kinase type II subunit delta (Homo sapiens), sequence (Q13557 whole entry): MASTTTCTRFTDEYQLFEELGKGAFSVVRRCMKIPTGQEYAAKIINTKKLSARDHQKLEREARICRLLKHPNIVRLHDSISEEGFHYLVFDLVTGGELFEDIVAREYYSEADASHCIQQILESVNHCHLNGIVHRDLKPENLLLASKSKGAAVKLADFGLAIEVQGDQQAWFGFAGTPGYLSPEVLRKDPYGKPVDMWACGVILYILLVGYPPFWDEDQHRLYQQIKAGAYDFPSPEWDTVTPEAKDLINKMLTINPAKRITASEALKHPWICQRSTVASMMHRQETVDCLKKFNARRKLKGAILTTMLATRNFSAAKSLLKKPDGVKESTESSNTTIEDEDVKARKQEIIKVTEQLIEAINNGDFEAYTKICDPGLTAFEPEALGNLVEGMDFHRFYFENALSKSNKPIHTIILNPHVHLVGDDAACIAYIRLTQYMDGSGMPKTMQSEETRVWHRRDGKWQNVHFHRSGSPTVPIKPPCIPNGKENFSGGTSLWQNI
Assay [3] has the same target. Particulars: at 1 µM.
For assay [4], the target named is T1, Calcium/calmodulin-dependent protein kinase type IV (Homo sapiens) (UniProt Q16566).
T1 sequence (whole entry): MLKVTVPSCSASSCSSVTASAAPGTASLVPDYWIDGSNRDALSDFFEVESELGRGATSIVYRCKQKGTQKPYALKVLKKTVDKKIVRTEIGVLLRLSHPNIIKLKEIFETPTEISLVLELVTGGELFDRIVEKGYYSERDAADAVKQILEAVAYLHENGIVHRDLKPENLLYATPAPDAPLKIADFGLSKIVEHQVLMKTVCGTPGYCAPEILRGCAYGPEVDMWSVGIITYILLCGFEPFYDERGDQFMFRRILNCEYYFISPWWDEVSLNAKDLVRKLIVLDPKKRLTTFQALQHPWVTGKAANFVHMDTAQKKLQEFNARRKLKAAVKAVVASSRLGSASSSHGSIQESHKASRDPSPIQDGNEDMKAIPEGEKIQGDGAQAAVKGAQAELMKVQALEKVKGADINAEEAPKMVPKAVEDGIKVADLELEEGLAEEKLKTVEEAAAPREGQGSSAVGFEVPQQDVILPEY
Particulars: at 0.1 µM.

For assay [5], the target named is T1, Calcium/calmodulin-dependent protein kinase type IV (Homo sapiens). Particulars: at 1 µM.
Assay [6] deals with T2, Serine/threonine-protein kinase Chk1 (Homo sapiens) (UniProt O14757).
T2 sequence (whole entry): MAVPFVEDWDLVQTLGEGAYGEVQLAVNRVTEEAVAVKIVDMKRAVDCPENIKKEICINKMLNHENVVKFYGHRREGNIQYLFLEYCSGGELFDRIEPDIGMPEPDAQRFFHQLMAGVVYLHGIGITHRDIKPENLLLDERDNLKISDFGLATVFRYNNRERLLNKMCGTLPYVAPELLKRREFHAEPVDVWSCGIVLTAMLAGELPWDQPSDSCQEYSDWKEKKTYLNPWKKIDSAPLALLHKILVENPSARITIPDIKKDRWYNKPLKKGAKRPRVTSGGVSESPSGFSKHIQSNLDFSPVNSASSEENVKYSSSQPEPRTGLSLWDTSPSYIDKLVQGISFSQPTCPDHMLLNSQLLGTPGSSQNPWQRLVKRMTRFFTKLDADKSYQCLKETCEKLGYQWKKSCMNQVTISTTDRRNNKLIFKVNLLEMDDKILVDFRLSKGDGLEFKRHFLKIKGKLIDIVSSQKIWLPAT
Particulars: at 0.1 µM.

Assay [7] has as its target T2, Serine/threonine-protein kinase Chk1 (Homo sapiens). The following applies: at 1 µM.
Assay [8] deals with Serine/threonine-protein kinase Chk2 (Homo sapiens) (UniProt O96017). Particulars: at 0.1 µM.
Serine/threonine-protein kinase Chk2 (Homo sapiens), sequence (O96017 whole entry): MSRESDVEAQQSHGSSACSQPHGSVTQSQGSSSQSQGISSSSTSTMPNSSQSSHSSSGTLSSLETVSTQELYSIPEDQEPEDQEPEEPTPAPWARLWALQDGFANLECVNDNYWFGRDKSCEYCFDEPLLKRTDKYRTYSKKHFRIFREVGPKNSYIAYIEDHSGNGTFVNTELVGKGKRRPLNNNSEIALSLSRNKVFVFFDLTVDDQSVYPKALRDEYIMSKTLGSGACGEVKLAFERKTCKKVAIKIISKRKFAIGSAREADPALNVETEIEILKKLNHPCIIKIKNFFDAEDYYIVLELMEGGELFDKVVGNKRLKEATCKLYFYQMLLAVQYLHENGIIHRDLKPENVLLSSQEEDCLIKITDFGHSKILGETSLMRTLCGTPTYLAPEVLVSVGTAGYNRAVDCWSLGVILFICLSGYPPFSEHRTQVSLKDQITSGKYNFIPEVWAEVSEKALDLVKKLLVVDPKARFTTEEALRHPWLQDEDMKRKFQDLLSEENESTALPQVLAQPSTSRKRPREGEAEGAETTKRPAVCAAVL
For assay [9] the target is unchanged. Particulars: at 1 µM.
In assay [10] the target is Death-associated protein kinase 1 (Homo sapiens) (UniProt P53355). Particulars: at 0.1 µM.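 Note: reported figure is the mean inhibition of DAPK1.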
Death-associated protein kinase 1 (Homo sapiens), sequence (P53355 whole entry, looked up): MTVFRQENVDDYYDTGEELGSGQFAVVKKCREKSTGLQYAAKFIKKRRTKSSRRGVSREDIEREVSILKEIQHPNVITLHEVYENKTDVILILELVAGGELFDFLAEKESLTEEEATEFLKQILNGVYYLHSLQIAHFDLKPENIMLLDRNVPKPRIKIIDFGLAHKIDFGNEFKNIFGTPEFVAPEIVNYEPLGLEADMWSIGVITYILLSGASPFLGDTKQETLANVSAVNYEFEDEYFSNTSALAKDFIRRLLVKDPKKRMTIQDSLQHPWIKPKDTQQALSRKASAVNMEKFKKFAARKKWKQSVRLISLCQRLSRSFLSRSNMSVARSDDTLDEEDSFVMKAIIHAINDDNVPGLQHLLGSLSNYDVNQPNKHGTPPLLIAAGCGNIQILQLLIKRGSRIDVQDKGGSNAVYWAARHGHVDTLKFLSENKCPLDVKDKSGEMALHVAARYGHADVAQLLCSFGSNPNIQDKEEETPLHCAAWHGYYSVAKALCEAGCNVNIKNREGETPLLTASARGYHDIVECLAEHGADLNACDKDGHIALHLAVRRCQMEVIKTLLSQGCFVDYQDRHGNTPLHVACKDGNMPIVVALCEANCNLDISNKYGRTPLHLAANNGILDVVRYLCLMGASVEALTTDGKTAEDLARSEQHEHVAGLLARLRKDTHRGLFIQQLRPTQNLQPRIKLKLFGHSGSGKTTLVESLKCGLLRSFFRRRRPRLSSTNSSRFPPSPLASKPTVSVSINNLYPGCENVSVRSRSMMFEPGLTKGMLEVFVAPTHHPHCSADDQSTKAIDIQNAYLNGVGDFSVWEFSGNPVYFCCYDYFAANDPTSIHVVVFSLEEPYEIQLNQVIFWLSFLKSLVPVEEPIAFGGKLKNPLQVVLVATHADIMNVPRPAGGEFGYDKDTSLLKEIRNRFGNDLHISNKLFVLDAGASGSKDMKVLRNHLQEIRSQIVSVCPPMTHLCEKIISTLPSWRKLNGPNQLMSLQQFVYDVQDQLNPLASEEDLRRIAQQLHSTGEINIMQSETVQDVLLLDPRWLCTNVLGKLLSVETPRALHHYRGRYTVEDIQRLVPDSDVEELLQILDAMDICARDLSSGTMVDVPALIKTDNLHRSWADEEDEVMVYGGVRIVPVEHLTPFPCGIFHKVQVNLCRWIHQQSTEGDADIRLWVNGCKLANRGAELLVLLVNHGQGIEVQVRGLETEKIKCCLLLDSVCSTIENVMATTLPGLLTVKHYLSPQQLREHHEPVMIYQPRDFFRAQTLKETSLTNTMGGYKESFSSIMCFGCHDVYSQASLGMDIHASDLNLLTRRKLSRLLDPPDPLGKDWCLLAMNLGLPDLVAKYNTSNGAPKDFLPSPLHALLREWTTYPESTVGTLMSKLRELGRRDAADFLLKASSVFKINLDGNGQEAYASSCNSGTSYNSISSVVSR

Calcium/calmodulin-dependent protein kinase type II subunit alpha (Homo sapiens), sequence (Q9UQM7 whole entry): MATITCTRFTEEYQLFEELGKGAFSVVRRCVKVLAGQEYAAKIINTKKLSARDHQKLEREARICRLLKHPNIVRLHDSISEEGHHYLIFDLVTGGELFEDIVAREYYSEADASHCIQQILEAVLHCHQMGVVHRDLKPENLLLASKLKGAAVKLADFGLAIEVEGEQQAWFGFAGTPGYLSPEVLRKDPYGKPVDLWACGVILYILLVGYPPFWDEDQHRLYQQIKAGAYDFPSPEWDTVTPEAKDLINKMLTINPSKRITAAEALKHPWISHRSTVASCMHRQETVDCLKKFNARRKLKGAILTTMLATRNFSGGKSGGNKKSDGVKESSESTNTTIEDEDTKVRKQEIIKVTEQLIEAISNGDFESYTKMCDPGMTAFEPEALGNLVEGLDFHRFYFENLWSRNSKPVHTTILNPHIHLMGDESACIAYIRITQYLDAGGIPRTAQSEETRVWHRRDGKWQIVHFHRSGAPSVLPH

Consider `CNC(=O)c1cncc(/C=C/c2c(Cl)cccc2Cl)c1`, for which the inhibition in assay [1] was found to be 4.95%; in assay [2], 3.11%; in [3], 8.55%; in assay [4] it was 0.01%; in [5] it was 3.19%; in assay [6], 0.16%. The inhibition in [7] is 4.57%; in assay [8] it was 2.6%; in assay [9], 9.62%; in [10], 2.23%.

Regarding `COC(=O)Nc1nc2cc(Oc3ccc(NC(=O)Nc4cccc(C(=O)O)c4)cc3)ccc2[nH]1`, the inhibition was 3.09% in assay [1]; 1.92% in assay [2]; 1.91% in [3]; -1.16% in [4]; -2.08% in assay [5]; -3.62% in assay [6]. The inhibition in assay [7] was -0.43%; in [8] it was 0.25%; in assay [9], 6.26%; in assay [10], 1.22%.

On to `CS(=O)(=O)Nc1ccc(N/C=C2\C(=O)Nc3ccccc32)cc1`, for which the inhibition in [1] was -2.22%; in assay [2] it was -2.44%; in assay [3] it was 4.73%; in assay [4], -0.09%; in assay [5], -1.35%; in assay [6], -0.22%. The inhibition was 5.75% in assay [7], -1.67% in assay [8], 10.4% in [9] and -1.81% in assay [10].

As to `NCc1ccc(-c2nc(-c3ccc(Cl)c(O)c3)c(-c3ccncc3)[nH]2)cc1`, the inhibition in assay [1] is 2.11%; in assay [2], -0.18%; in assay [3], 2.12%; in assay [4], 0.6%; in assay [5], 0.53%; in assay [6] it was -0.88%. Also, the inhibition in assay [7] was 2.53%; in [8], -0.52%; in assay [9], 0.67%; in assay [10] it was 0.81%.

Turning to `COc1cc2ncn(-c3cc(O[C@@H](C)c4ccccc4Cl)c(C(N)=O)s3)c2cc1OC`, the inhibition was -1% in [1]; 2.63% in assay [2]; 5.01% in assay [3]; -1.47% in assay [4]; -3.56% in [5]; 9.31% in assay [6]. For the same compound, the inhibition in assay [7] is 11.3%; in assay [8], 8.19%; in assay [9], 11.6%; in assay [10], 13.5%.

For `Cc1nn(C)c2cc(N(C)c3ccnc(Nc4cccc(S(N)(=O)=O)c4)n3)ccc12`, the inhibition came to 1.72% in assay [1]; 2.35% in assay [2]; 3.73% in assay [3]; 1.4% in assay [4]; 1.88% in [5]; 4.46% in [6]. Also, the inhibition in assay [7] worked out at 56%; in assay [8], 6.25%; in [9] it was 9.6%; in [10] it was 8.62%.

In the case of `Cc1cccc(-c2n[nH]cc2-c2ccc3ncccc3n2)n1`, the inhibition in [1] was -0.05%; in [2], 0.08%; in assay [3], 2.08%; in [4], 1.14%; in assay [5] it was 2.81%; in assay [6], 2.24%. For the same compound, the inhibition in assay [7] was 1.66%; in assay [8], -0.67%; in assay [9], -0.16%; in assay [10], 0.65%.

For `COc1ccc(-c2ccncc2)cc1C(N)=O`, the inhibition was 3.32% in assay [1]; 3.92% in [2]; 8.26% in [3]; -1.04% in assay [4]; 0.03% in assay [5]; 8.46% in [6]. Besides, the inhibition in [7] came out at 10.1%; in [8] it was 8.96%; in [9] it was 12.5%; in assay [10], 14%.

As to `O=C1NC(=O)C(c2ccc(Cl)cc2)=C1Nc1ccc(Cl)c(C(=O)O)c1`, the inhibition in assay [1] is -3.46%; in assay [2], -2.31%; in assay [3] it was 1.44%; in [4], 0.68%; in assay [5] it was 0.51%; in [6], -0.04%. Besides, the inhibition in assay [7] is -1.22%; in assay [8] it was -2%; in assay [9], -1.93%; in [10], -1.53%.

Consider `Cn1cc(C=C2C(=O)Nc3cccnc32)c2ccccc21`, for which the inhibition in assay [1] was 3.18%; in [2], 2.44%; in assay [3], 6.23%; in assay [4] it was 0.47%; in [5] it was -0.07%; in assay [6], 0.66%. Further, the inhibition in assay [7] is 7.2%; in assay [8], 2.65%; in assay [9], 15.6%; in assay [10], 2.44%.

As for `NS(=O)(=O)c1ccc(N/N=C2\C(=O)Nc3ccc(C(=O)NCCc4c[nH]cn4)cc32)cc1`, the inhibition in assay [1] is 10.6%; in assay [2] it was 8.76%; in [3], 32.5%; in assay [4] it was 0.01%; in [5], 0.46%; in assay [6], 4.59%. Also, the inhibition in assay [7] came out at 17.2%; in assay [8], 4.59%; in assay [9], 18.3%; in assay [10] it was 4.26%.

Consider `O=C1Nc2ccc(C(=O)c3ccco3)cc2C1=Cc1cc(Cl)c(O)c(Cl)c1`, for which the inhibition came out at 8% in assay [1]; 3.46% in [2]; 11.4% in assay [3]; 0.35% in [4]; 0.09% in assay [5]; 1.54% in [6]. Also, the inhibition in [7] was 5.95%; in assay [8], 2.67%; in [9], 12.5%; in assay [10], -0.53%.

On to `COc1ccccc1Nc1ncc(-c2ccccc2)o1`, for which the inhibition in assay [1] is 0.2%; in assay [2] it was 3.81%; in assay [3], 4.92%; in [4] it was 0.89%; in assay [5], -8.72%; in assay [6], -2.97%. Further, the inhibition in assay [7] was -2.91%; in [8], -2.63%; in assay [9], -3.53%; in [10], -1.69%.

Consider `NC(=O)c1cccc(Nc2nccc(Nc3cccc4[nH]ncc34)n2)c1`, for which the inhibition was -1.01% in assay [1]; -1.68% in [2]; 3.58% in assay [3]; 1.19% in assay [4]; 2.27% in assay [5]; 1.94% in assay [6]. Moreover, the inhibition in [7] is 44.1%; in assay [8], -2.95%; in [9], 9.48%; in [10], 0.17%.

As to `CCN1CCC(CC(=O)Nc2n[nH]c3nc(-c4cccs4)c(Br)cc23)CC1`, the inhibition in assay [1] was -1.26%; in assay [2], -1.29%; in assay [3], 7.67%; in [4] it was 0.29%; in assay [5], -0.89%; in assay [6] it was 2.28%. The inhibition in assay [7] is 2.57%; in assay [8] it was -3.64%; in assay [9], -3.75%; in [10], 0.43%.

Turning to `COc1cc(C)c(NC(=O)CN(C)C)cc1Nc1nc(Nc2cccc(F)c2C(N)=O)c2cc[nH]c2n1`, the inhibition was 8.59% in assay [1]; 4.57% in assay [2]; 14.2% in [3]; 9.62% in [4]; 40% in assay [5]; -4.03% in assay [6]. For the same compound, the inhibition in [7] was -1.09%; in [8], 40.2%; in assay [9], 76.2%; in assay [10] it was 1.58%.

As a reminder, the inhibition is the change of the read-out against control, counted positive when it falls.
